The results in this text go back to PMC7819943, “Rice protein-binding microarrays: a tool to detect cis-acting elements near promoter regions in rice”.

In all, about 68,000 sequences were measured (“fluorescence intensity (a.u.)”: median about 9,100, highest 2% from about 16,000 on). Many of the other results were omitted from the sample, so the highest values are more common in it than they were.

Sequence of OsWRKY34 (Q0JBA9 entry or part of it): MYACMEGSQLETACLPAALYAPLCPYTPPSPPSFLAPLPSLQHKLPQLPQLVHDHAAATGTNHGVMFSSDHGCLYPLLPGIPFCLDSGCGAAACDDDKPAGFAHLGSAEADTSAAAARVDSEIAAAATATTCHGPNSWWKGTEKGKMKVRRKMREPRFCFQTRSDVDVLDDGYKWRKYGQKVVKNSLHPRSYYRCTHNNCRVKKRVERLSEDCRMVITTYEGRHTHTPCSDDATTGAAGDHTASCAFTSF

This assay concerns the target OsWRKY34 (Oryza sativa, UniProt Q0JBA9 1-250). The assay can be described thus: protein-binding microarray (RPBM); PBS, 2% BSA, 51.3 ng/ul salmon testes DNA, 50 uM zinc acetate, 200 nM TF, 25 C, 1 h; high values mean tight binding. To be noted: protein: recombinant; tags: N-terminal polyhistidine and DsRed monomer fusion (pET32a); label: CyDye5-dUTP incorporated in the synthesized complementary strand; 3' TTTTT single-stranded linker to array surface; dsDNA, one strand shown. In a few lines: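 Using Ni–NTA, transcription factors fused N-terminally to polyhistidine and DsRed were purified after expression in E. coli BL21-CodonPlus. These were incubated at 200 nM with a blocked, double-stranded custom Agilent array for 1 h at 25 °C in a buffer containing 50 µM zinc acetate, and the array was washed. The binding signal is per-feature fluorescence intensity (arbitrary units) on an Axon 4000B scanner.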
“TTTCATGCGTTCCAAGTTGTCATTACTCCTTTGTACTCTCCGGAGTCACCTAGTGCAG”: the binding signal is 10700 fluorescence intensity (a.u.).
The value for “CCGGTCGTTTCCCGTATTGTTGGCATATATGTACACGGAGCGGAGTCACCTAGTGCAG” was 8030 fluorescence intensity (a.u.); that for “CGTGTCGCACCACATCCAGCGTCCCACGGCCTACCACCGCCGGAGTCACCTAGTGCAG” was 8700 fluorescence intensity (a.u.); that for “GCCGCGCCCGCGTCACCACCGCTACCGCCCGCGCGTCCCTCGGAGTCACCTAGTGCAG” was 8940 fluorescence intensity (a.u.).
With “GCTGGGAGTTAGAACGGTGATCCATCTAGATGTAATGGTCCGGAGTCACCTAGTGCAG”, the binding signal was 8740 fluorescence intensity (a.u.).
The value for “CGGATGGTCAAACGTTGGTCAAAAAGTCAACGGCGTCATACGGAGTCACCTAGTGCAG” was 19600 fluorescence intensity (a.u.); that for “CGTATTTTAATATATGACGCCGTTGACTTTTTATTAACGACGGAGTCACCTAGTGCAG” was 23200 fluorescence intensity (a.u.); that for “TATTTTCCGGATCGAATTGCCACGTAAGGGCCACATCAGTCGGAGTCACCTAGTGCAG” was 8510 fluorescence intensity (a.u.).
The value for “GGTTTTTCCTAGTTTTGAGATTTACGTGCTATTTTGTGAACGGAGTCACCTAGTGCAG” was 8950 fluorescence intensity (a.u.); that for “AGTTTTAAGGAGGGAGTTGATGGTGGGATTGGTCATGGGACGGAGTCACCTAGTGCAG” was 8620 fluorescence intensity (a.u.); that for “GCACGCATGCAGTTCCTTGACCAATTCTCACATCAACCACCGGAGTCACCTAGTGCAG” was 9100 fluorescence intensity (a.u.).
The value for “GAACACGATGACATCGGATCGGGTCGGTTTCTCTCTTGCTCGGAGTCACCTAGTGCAG” was 9010 fluorescence intensity (a.u.); that for “TGTGCCTCCGGATTTGACCTTTCCTCGAACCTTCTTCTTCCGGAGTCACCTAGTGCAG” was 13300 fluorescence intensity (a.u.).
Turning to “AGTCAACAGGGAGGGTAAAATAAGAAAGCAACAGCAAGAGCGGAGTCACCTAGTGCAG”, the binding signal is 9730 fluorescence intensity (a.u.).
As to “ATGATGCCGTTGACTTTTTGAACAACGTTTGACTATTCGTCGGAGTCACCTAGTGCAG”, the binding signal is 32600 fluorescence intensity (a.u.).
The figure for “CTATATTCGAGGGAGTCCTTGTGGACTTTTTCCTTCTTTCCGGAGTCACCTAGTGCAG” is 9390 fluorescence intensity (a.u.).
Regarding “TTGTTTATTTAAGGTGTGATTGTATTTGGATCATGTTTTGCGGAGTCACCTAGTGCAG”, the binding signal was 8980 fluorescence intensity (a.u.).
The value for “TGGTGTTGTTGGTGTCGTCTTGTTCTTGTTTGTGTTTTCTCGGAGTCACCTAGTGCAG” was 15900 fluorescence intensity (a.u.); that for “ACGACGAGGTCGCTTTTTTCTTGTTGGGCTGGGCTGGGATCGGAGTCACCTAGTGCAG” was 21800 fluorescence intensity (a.u.); that for “ATCATTCCTAACTGCCTGGTCGTACTTCTCTGTATTTTGTCGGAGTCACCTAGTGCAG” was 17500 fluorescence intensity (a.u.).
As for “ACCTGTAAACTACCGTTGGATAAAAAATAAACGTATGAGACGGAGTCACCTAGTGCAG”, the binding signal was 63600 fluorescence intensity (a.u.).
The value for “CTGCACCTAAAGCCTTTCAGAAAACTTTTCACCCTGTCAACGGAGTCACCTAGTGCAG” was 8740 fluorescence intensity (a.u.); that for “TGTGTGGTAGTTCGGGGTGGACCTACTTCTAATTATTGGGCGGAGTCACCTAGTGCAG” was 14100 fluorescence intensity (a.u.); that for “GCACTTATCGTTTATTTTCTTATAATTTATTTTATCATTGCGGAGTCACCTAGTGCAG” was 8830 fluorescence intensity (a.u.).
As to “TTATCAAAAGTACTTTTTAAGTATGACTTCTCCGTTTTTACGGAGTCACCTAGTGCAG”, the binding signal was 8280 fluorescence intensity (a.u.).
The value for “AGCCACAAATCCTTATTCGTTCAATTGTTTTTCTTCCTCTCGGAGTCACCTAGTGCAG” was 8140 fluorescence intensity (a.u.); that for “ACGGGGACAGGGAGAGGAGCGGGGATTTTGTGGCGGGAGACGGAGTCACCTAGTGCAG” was 9460 fluorescence intensity (a.u.); that for “TTCAAAATGTTTGACACCATTGACTTTTTAGCATATGTTTCGGAGTCACCTAGTGCAG” was 10000 fluorescence intensity (a.u.).
Turning to “ATCGGAGACTGACTGAGTGAAGGTTGGTTGGTTCACACTTCGGAGTCACCTAGTGCAG”, the binding signal is 8750 fluorescence intensity (a.u.).
The value for “AGTGACCCTTATCTCTTCACCTATCTCTCTCCCTTCCCCTCGGAGTCACCTAGTGCAG” was 9580 fluorescence intensity (a.u.); that for “ACGGTGGCGGGGATGTGGAGGGAGGTGCAGGGGTGCGGGGCGGAGTCACCTAGTGCAG” was 22600 fluorescence intensity (a.u.); that for “TACTTGGCTATACTATTAAACTTGCTCTCGCACCATCTTTCGGAGTCACCTAGTGCAG” was 9680 fluorescence intensity (a.u.).
Take “CTCCTCTTCTTCTCTTCTCCTTCGTTGGGCGTGGGCGTCGCGGAGTCACCTAGTGCAG”: the binding signal is 12400 fluorescence intensity (a.u.).
Take “GCCGGTCTCCTCCCCGCCACCGCCGCCGCCGCCGCCAATGCGGAGTCACCTAGTGCAG”: the binding signal is 8650 fluorescence intensity (a.u.).
The value for “CTTTTCATCTTCTTGACGACTTGGTTGTTTGATTCATTTACGGAGTCACCTAGTGCAG” was 8830 fluorescence intensity (a.u.).
Consider “TCTTCTTCCATGGTCTTTTCTAGATAAGGCTCTCTAATGTCGGAGTCACCTAGTGCAG”, for which the binding signal was 8620 fluorescence intensity (a.u.).
Regarding “CGGTTCTTGTCGTAGAAAGCTCCGTGTTATCGTTTATATTCGGAGTCACCTAGTGCAG”, the binding signal is 8090 fluorescence intensity (a.u.).
With “TTTATTTTTTTTGTTACTTTTGGGATAAATTTACAATTACCGGAGTCACCTAGTGCAG”, the binding signal was 9060 fluorescence intensity (a.u.).
As to “TAAAGCTTTATATAGCTGGCCCGCTGACTTTTTTATATATCGGAGTCACCTAGTGCAG”, the binding signal was 9020 fluorescence intensity (a.u.).
The value for “TTTTCTCTGTTTACTTTTTTTTTATTATTTTTTTGCGCCGCGGAGTCACCTAGTGCAG” was 8240 fluorescence intensity (a.u.); that for “GTCCGCATCCAATTCCCGGGCCATTCGAAATCCCCAACACCGGAGTCACCTAGTGCAG” was 10200 fluorescence intensity (a.u.); that for “GGTGGTGCGCGAGCGTCGGCGGTCGGCGGGAGGGCGGGAGCGGAGTCACCTAGTGCAG” was 9180 fluorescence intensity (a.u.).
